# Measurements: PubChem BioAssay (NCATS)
# Unmarked numbers belong to inactive results. The source made the active and inactive calls. No rule for the calls is given here.
# Test system: HIV-1 nucleocapsid protein NCp7 (binding to TG oligonucleotide)
# Experiment: HIV Nucleocapsid (AID 346);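 also: potency is for inhibitors that block NC binding and lower polarization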
# Conditions: HIV-1 NC / fluorescein-TGTGTGTG probe, fluorescence polarization
# Method in brief: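 Reagents dispensed (10 nM TG4xF, 100 nM HIV-1 NC), plates spun, compounds pin-transferred, then incubated 1 hr at room temperature before FP imaging. Buffer: Hepes pH 7.5, 250mM NaCl, 1uM ZnCl2, 100 uM TCEP, 5 mM 2-mercaptoethanol.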
# Potency is read from the fitted curve at half-maximal effect.
row,Compound,Potency
1,Clc1ccccc1-c1ccc2ncnc(N3CCNCC3)c2c1,> 20 µM
2,COCCn1c(=O)c(C)nc2cnc(N3CCOCC3)nc21,> 20 µM
3,COCCn1c(=O)c(-c2ccc(Cl)cc2)nc2cnc(N3CCOCC3)nc21,> 20 µM
4,O=C(c1cccc(F)c1)N1CCC2(CCCN(C(c3ccccc3)c3ccccc3)C2)CC1,> 20 µM
5,O=c1c(-c2ccc(F)cc2)nc2cncnc2n1C1CC1,> 20 µM
6,Cn1c(=O)cnc2cnc(OCc3ccccc3)nc21,> 20 µM
7,CNc1ccnc(-c2cccc(NS(C)(=O)=O)c2)n1,> 20 µM
8,c1ccc(C(c2ccccc2)N2CCC3(CCNCC3)CC2)cc1,> 20 µM
9,CN1CCN(c2nc(-c3ccccc3C(F)(F)F)nc3ccccc23)CC1,> 20 µM
10,O=c1c(-c2ccc(F)cc2)nc2cnc(N3CCNCC3)nc2n1C1CC1,> 20 µM
11,c1cncc(-c2cc(NCc3cccs3)ncn2)c1,> 20 µM
12,CC(=O)N1CCC2(CCCN(c3ccncc3)C2)CC1,> 20 µM
13,O=C(c1ccncc1)N1CCC2(CCCN(c3ccncc3)C2)CC1,> 20 µM
14,N#Cc1cccc(NC(=O)N2CCCC3(CCN(C(=O)c4cccc(F)c4)CC3)C2)c1,> 20 µM
15,COc1ccc(-c2nc3cnc(Oc4ccccc4)nc3n(Cc3cccs3)c2=O)cc1,> 20 µM
16,CN(C)c1ncc2nc(-c3cccc(C#N)c3)c(=O)n(C)c2n1,> 20 µM
17,COc1cccc(Cn2c(=O)c(CCc3ccccc3)nc3cnc(N4CCOCC4)nc32)c1,> 20 µM
18,COc1ccc(-c2nc3cnc(N(C)C)nc3n(Cc3ccc(F)cc3)c2=O)cc1,> 20 µM
19,COc1cccc(-c2nc(NCCN3CCOCC3)c3ccccc3n2)c1,> 20 µM
20,CN(C)c1ccc(-c2nccc(NCc3ccccc3)n2)cc1,> 20 µM

row,Compound,Potency
1,Cc1cnc(CNc2ncncc2-c2ccc(N(C)C)cc2)cn1,> 20 µM
2,O=c1cnc2cnc(Oc3ccccc3)nc2n1C1CC1,> 20 µM
3,O=c1cnc2cncnc2n1Cc1ccccc1,> 4 µM
4,COc1ccccc1-c1ccc2ncnc(NCCNC(C)=O)c2c1,> 20 µM
5,COCC(=O)N1CCC2(CC1)CN(C(=O)Nc1cccc(F)c1)C2,> 20 µM
6,CS(=O)(=O)N1CCC2(CCCN(c3cccc(-c4ccccc4)c3)C2)CC1,> 20 µM
7,O=c1c(-c2cccs2)nc2cnc(Oc3cccc(Cl)c3)nc2n1C[C@H]1CCCO1,> 20 µM
8,O=S(=O)(c1ccccc1)N1CCC2(CCN(c3ccccc3)CC2)CC1,> 20 µM
9,COc1ccccc1-c1cc(NCc2cnc(C)cn2)ncn1,> 20 µM
10,c1nc(N2CCNCC2)c2cc(-c3ccoc3)ccc2n1,> 20 µM
11,COC(=O)N1CCC2(CCN(Cc3ccccc3)CC2)CC1,> 20 µM
12,COCCn1c(=O)c(-c2ccc(OC)cc2)nc2cnc(Nc3cccc(OC)c3)nc21,8.97 µM (active)
13,COc1ccc(-n2c(=O)c(-c3cccc(Cl)c3)nc3cncnc32)cc1,> 4 µM
14,Cc1noc(C)c1-c1ccc2ncnc(N3CCC(C(=O)O)CC3)c2c1,> 20 µM
15,COc1ccc(-n2c(=O)c(-c3cc(F)cc(F)c3)nc3cnc(N4CCOCC4)nc32)cc1,> 20 µM
16,COCCn1c(=O)c(-c2ccc(F)cc2)nc2cnc(Oc3cccc(Cl)c3)nc21,> 20 µM
17,CN(C)c1ccc(-c2cncnc2NCCc2cnc[nH]2)cc1,> 20 µM
18,O=C(c1cnccn1)N1CCC2(CC1)CN(c1ccncc1)C2,> 20 µM
19,COc1cccc(-c2cc(NCc3ccc(OC)cc3OC)ncn2)c1,> 20 µM
20,O=S(=O)(c1ccccc1)N1CCC2(CCN(c3ccncc3)CC2)CC1,> 20 µM
